Assay results taken from PubChem BioAssay AID504423 (Broad Institute, 2011).
Values joined by “and” are separate entries in the source; they are usually repeats but may differ in a detail not shown here. Equal values may be shown once. Screen size: about 340,000 compounds; about 260 (0.076%) were called active. The sample holds actives, similar compounds and a random draw of the others, so the mix is not that of the screen.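 The calls were made as follows: active = highest replicate inhibition at or above 60% at 9 µM, even if other replicates fall short; inactive = all replicates below 60% inhibition.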

test system: Kaposi's sarcoma herpesvirus LANA C-terminal domain (residues 932-1162) DNA binding; assay: blockers of LANA C-terminal domain DNA interaction – biochemical, fluorescence polarization, FAM-LBS DNA, MBP-C-LANA, single point, primary screen (AID 504423); conditions: at 9 µM, stronger effect = higher value;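 also: 0% = neutral control wells and 100% = 4 µM acridine orange control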

Row | Structure (SMILES) | inhibition
1 | COC(=O)c1cc(NC2c3ccccc3C(=O)N2c2ccc(Cl)cn2)cc(C(=O)OC)c1 (centres undefined) | -1.05% (inactive)
2 | CC(C)Cn1c(=O)c2ccccc2n2c(CCC(=O)NCc3ccccn3)nnc12 | -0.283% (inactive)
3 | COc1ccc(NS(=O)(=O)c2ccc(C)c(C(=O)N(C)Cc3ccc(OC)cc3OC)c2)cc1 | 28.6% (inactive)
4 | COC1=C/C(=C/c2c(N)n3nc(CC(=O)N4CCOCC4)sc3nc2=O)C=CC1=O | 32.7% (inactive)
5 | CC1(C)N=C(c2ccccn2)C(C)(C)N1O | 0.432% (inactive)
6 | CCOC(=O)c1sc(/N=C/Nc2nc(C)c(C(=O)OCC)s2)nc1C | -0.364% (inactive)
7 | CCC(CC)C(=O)Nc1cc(C(=O)OC)cc(C(=O)OC)c1 | -1.15% (inactive)
8 | CCOC(=O)c1cc(C(=O)Nc2ccc(S(=O)(=O)Nc3ccc(OC)cc3)cc2)nn1C | -1.57% (inactive)
9 | Cn1c(SCC(=O)N2CCCCC2)nc2c(c1=O)SCC2 | -1.34% (inactive)
10 | CCn1c(=S)sc2c(=O)n(CC(=O)Nc3cccc(Br)c3)c(C)nc21 | -0.393% (inactive)
11 | CCOc1cc(C(=O)OCC(=O)Nc2cccc(C)c2)ccc1OCC(=O)N1CCOCC1 | 0.789% (inactive)
12 | CN(CCOc1ccc(CC2SC(=O)NC2=O)cc1)c1ccccn1 (centres undefined) | 14.3% (inactive) and -2.59% (inactive)
13 | NC(N)=NCCCc1cn(CC(=O)N2CCNCC2)nn1 | -0.256% (inactive)
14 | CCOc1ccc(N(CC)S(=O)(=O)c2cccc3nsnc23)cc1 | 3.87% (inactive)
15 | CCCCn1nc(C(=O)Nc2ccc(S(=O)(=O)Nc3ncccn3)cc2)c2ccccc2c1=O | 4.67% (inactive)
16 | CCN(CC)P(=O)(/C(Cl)=C\Nc1c(C)n(C)n(-c2ccccc2)c1=O)N(CC)CC | -1.51% (inactive)
17 | Cc1ccc(CNC(=O)C(=O)c2cn(CC(=O)N3CCCC3)c3ccccc23)cc1 | 2.35% (inactive)
18 | CCC(CC)c1nnc(NC(=O)C2CCN(C(=O)c3ccco3)CC2)s1 | 0.307% (inactive)
19 | CCC1CCCCN1CCNC(=O)c1[nH]c(C)c(C(C)=O)c1C (centres undefined) | 5.48% (inactive)
20 | Clc1ccc(C2=CSC3=Nc4cccc5cccc(c45)N23)cc1 | 0.203% (inactive)
21 | Cc1nc(C)c2c(c1C(F)(F)F)-c1ccccc1C2(F)F | 1.49% (inactive)
22 | O=C(c1ccccc1)N1CCC(CC2CC(c3ccc(Cl)cc3)=NO2)(C(=O)NCC2CCCCC2)CC1 (centres undefined) | 2.87% (inactive)
23 | COc1cccc2c1C(=O)c1c(O)c3c(c(O)c1C2=O)CC(O)(C(C)=NNC(=O)c1ccc(Cl)c(Cl)c1)CC3OC1CC(N)C(O)C(C)O1 (centres undefined) | 102% (active)
24 | CSc1nc(-c2ccccc2)nc(C(Cl)Cl)n1 | 1.16% (inactive)
